Source: PubChem BioAssay AID1345085 (National Center for Advancing Translational Sciences (NCATS), 2018)
Inconclusive results are not listed. Activity calls are given as the source filed them. Calls follow the shape of the dose curve; as a rule, active = well fitted cell-killing curve with a large enough effect; inconclusive = small, poorly fitted or top-dose-only effect, or effect the other way; inactive = no such curve, though single readings can be large or run the other way.

test system: PA-1; test: Confirmatory qHTS for gynecologic anti-cancer compounds from libraries of approved drugs and bioactive compounds; details: gynecologic cancer cell panel viability, ATPlite luminescence, 48 h; series mostly up to 57.6 µM; activity change, negative = viability loss: at the top concentration; also: nearly all actives have a fitted effect of over 55% in size
In short: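 ATP-based luminescent viability (ATPlite) after 48 h drug treatment at 37 °C, 5% CO2, across 57.5 uM–0.977 nM in 1:3 steps. Cells seeded at 1,000 per well 16 h beforehand; IC50 values computed, HEK 293T as selectivity control.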
% is scaled to controls: 0 for no effect and ±100 for the full control effect; potency is read from the fitted curve at half-maximal effect.

SMILES	Potency	activity change, negative = viability loss
Cc1ccc(C(=O)N(CCCN)C(c2oc3cc(Cl)ccc3c(=O)c2Cc2ccccc2)C(C)C)cc1 (configuration not stated)	0.0137 µM (active)	–
O=C(O)c1ccc(Nc2ncc3c(n2)-c2ccc(Cl)cc2C(c2c(F)cccc2F)=NC3)cc1	0.968 µM (active)	–
Cc1nc2ccc(CN(C)c3ccc(C(=O)NC(CCC(=O)O)C(=O)O)s3)cc2c(=O)[nH]1 (configuration not stated)	0.137 µM (active)	–
Nc1nc(=S)c2[nH]cnc2[nH]1	6.85 µM (active)	–
CNc1nc(Nc2ccc(C(=O)N3CCOCC3)cc2OC)ncc1Cl	–	3.04% (inactive)
Nc1cccc(-c2cc3c(Oc4cccc(O)c4)ncnc3[nH]2)c1	9.68 µM (active)	–
C[C@@H](Oc1cc(-c2cnn(C3CCNCC3)c2)cnc1N)c1c(Cl)ccc(F)c1Cl	6.85 µM (active)	–
CN1CCN(CCOc2cc(OC3CCOCC3)c3c(Nc4c(Cl)ccc5c4OCO5)ncnc3c2)CC1	19.3 µM (active)	–
CCN(CC)CCCC(C)Nc1ccnc2cc(Cl)ccc12 (configuration not stated)	–	-1.96% [at 19.5 µM] (inactive)
CN(c1nccc(=O)[nH]1)C1CCN(c2nc3ccccc3n2Cc2ccc(F)cc2)CC1	–	-2.59% (inactive)
CNC(=O)c1ccccc1Sc1ccc2c(/C=C/c3ccccn3)n[nH]c2c1	4.32 µM (active)	–
CN1C(=O)C(Cc2c[nH]c3ccccc23)NC1=S (configuration not stated)	–	11% [at 19.5 µM] (inactive)
Cc1ccc(C(=O)N(CCCN)C(c2nc3cc(Cl)ccc3c(=O)n2Cc2ccccc2)C(C)C)cc1 (configuration not stated)	0.0172 µM (active)	–
Nc1ccn([C@@H]2O[C@H](CO)[C@@H](O)C2(F)F)c(=O)n1	0.0611 µM (active)	–
CN(C)c1ccc2nc3ccc(=[N+](C)C)cc-3sc2c1	21.7 µM (active)	–
COc1cc2nccc(Oc3ccc(NC(=O)C4(C(=O)Nc5ccc(F)cc5)CC4)cc3)c2cc1OC	10.9 µM (active)	–
CC(C)n1nc(-c2cc3cc(O)ccc3[nH]2)c2c(N)ncnc21	13.7 µM (active)	–
Cc1cc(Nc2nc(N[C@@H](C)c3ccc(F)cc3)c(C#N)cc2F)n[nH]1	3.06 µM (active)	–
Cc1cnc(CNC(=O)c2c(=O)c3ccc(N4CCCN(C)CC4)nc3n3c2sc2ccccc23)cn1	1.11 µM (active)	–

SMILES	Potency	activity change, negative = viability loss
COc1cc(Nc2ncc(F)c(Nc3ccc4c(n3)N(COP(=O)(O)O)C(=O)C(C)(C)O4)n2)cc(OC)c1OC	9.68 µM (active)	–
CNCc1ccc(-c2[nH]c3cc(F)cc4c3c2CCNC4=O)cc1	19.3 µM (active)	–
CC(=O)NCC(=O)N1C2CCC1c1cc(Nc3ncc(C(F)(F)F)c(NC4CCC4)n3)ccc12 (configuration not stated)	0.685 µM (active)	–
Cc1ccn(-c2ccc(-c3ncco3)cc2)c(=O)c1-c1ccc2nc(N)ncc2c1	27.3 µM (active)	–
O=c1cc(CN2CCOCC2)occ1OCCCCCSc1ccnc2cc(C(F)(F)F)ccc12	8.63 µM (active)	–
CC(C)C[C@H](NC(=O)[C@H](CCc1ccccc1)NC(=O)CN1CCOCC1)C(=O)N[C@@H](Cc1ccccc1)C(=O)N[C@@H](CC(C)C)C(=O)[C@@]1(C)CO1	2.43 µM (active)	–
Cc1c(C)n(Cc2ccc(-c3ccccc3C(=O)O)cc2)c2ccc(C(=O)N[C@@H](C)c3ccc([N+](=O)[O-])cc3)cc12	–	-26.3% (inactive)
Cc1ccc(C(=O)Nc2cccc(C(F)(F)F)c2)cc1-c1ccc2nc(NCCN3CCOCC3)ncc2c1	17.2 µM (active)	–
Cc1nc(N)ncc1-c1nc(N2CCOCC2)c2sc(C(C)(C)O)cc2n1	6.85 µM (active)	–
CCn1cc(-c2ccnc3[nH]c(-c4cccc(CN(C)C)c4)cc23)c(-c2ccc(NC(=O)N(C)C)cc2)n1	8.41 µM (active)	–
CCS(=O)(=O)c1cccc(-c2cc(C(=O)NC3CCN(C)CC3)c(C)c3[nH]c4ncc(C)cc4c23)c1	1.06 µM (active)	–
COc1cc(Nc2ncc3c(n2)-c2ccc(Cl)cc2C(c2c(F)cccc2OC)=NC3)ccc1C(=O)O	0.193 µM (active)	–
CCn1c(-c2nonc2N)nc2c(C#CC(C)(C)O)ncc(OCC3CCCNC3)c21 (configuration not stated)	7.69 µM (active)	–
CC(C)c1nn(-c2c(Cl)cccc2Cl)c2nc(Cc3ccc(OCCO)cc3)[nH]c(=O)c12	0.0968 µM (active)	–
S=c1nc[nH]c2nc[nH]c12	3.85 µM (active)	–
C1CCC(C(CC2CCCCN2)C2CCCCC2)CC1 (configuration not stated)	27.3 µM (active)	–
Cc1ccc(C(=O)Nc2ccc(CN3CCN(C)CC3)c(C(F)(F)F)c2)cc1C#Cc1cnc2cccnn12	6.85 µM (active)	–
CC(=O)OC12COC1CC(O)C1(C)C(=O)C(O)C3=C(C)C(OC(=O)C(O)C(NC(=O)OC(C)(C)C)c4ccccc4)CC(O)(C(OC(=O)c4ccccc4)C21)C3(C)C (configuration not stated)	0.0077 µM (active)	–
